PubChem BioAssay (EPA / NIEHS)
Active and inactive are the calls of the source. Rule for the calls: active = hit-call score of the fitted dose curve at least 0.9, where 1 is the maximum; inactive = score below 0.9.

Columns and labels:
[1] = ATG_E_Box_CIS: Attagene CIS-FACTORIAL HepG2 Assay for human Enhancer Box (E-box) (AID 2282936); conditions: HepG2 E-box cis-reporter transcription, actives raise or lower the signal
Outline: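 E-box-driven reporter transcripts measured in transiently transfected HepG2 after 24 h exposure: RNA reverse-transcribed, PCR-amplified, fluorescently labelled, digested and resolved by capillary electrophoresis. Gain or loss relative to DMSO.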

[2] = ATG_EGR_CIS: Attagene CIS-FACTORIAL HepG2 Assay for human Early Growth Response 1 (EGR1) (AID 2282938); conditions: HepG2 Attagene CIS-FACTORIAL EGR reporter mRNA; actives raise or lower the signal
Outline: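 HepG2 cells transiently transfected with cis-element-driven multiplexed reporter units, dosed for 24 h. EGR1-element reporter mRNA quantified by RT-PCR, 6-FAM labelling, HpaI digestion and capillary electrophoresis; bidirectional fit versus DMSO.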

[3] = ATG_M_19_CIS: Attagene CIS-FACTORIAL HepG2 Assay for M19 Transcription Factor (Internal Marker) (AID 2282939); conditions: HepG2 Attagene CIS-FACTORIAL M19 internal marker reporter; actives raise or lower the signal
Outline: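 Chemical-treated HepG2 (24 h) with MRTU constructs; reporter transcripts detected by fluorescent RT-PCR fragment analysis on capillary electrophoresis. Internal background marker, DMSO as baseline.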

[4] = ATG_Ets_CIS: Attagene CIS-FACTORIAL HepG2 Assay for human Erythroblast Transformation Specific (ETS) (AID 2282941); conditions: HepG2 ETS cis-reporter transcription, actives raise or lower the signal
Outline: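 Endogenous transcription factor activity read as reporter mRNA via RT-PCR and capillary electrophoresis, with gain or loss fitted bidirectionally against DMSO. Human HepG2 liver cells, transiently transfected CIS reporter constructs, 24 h exposure.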

[5] = target: Hepatocyte nuclear factor 3-beta (Homo sapiens) (UniProt Q9Y261); assay: ATG_FoxA2_CIS: Attagene CIS-FACTORIAL HepG2 Assay for human Forkhead box A2 (FOXA2) (AID 2282942); conditions: HepG2 cis-reporter transcription factor activity, 24 h; actives raise or lower the signal
Sequence of Hepatocyte nuclear factor 3-beta (Homo sapiens) (Q9Y261 whole entry, looked up): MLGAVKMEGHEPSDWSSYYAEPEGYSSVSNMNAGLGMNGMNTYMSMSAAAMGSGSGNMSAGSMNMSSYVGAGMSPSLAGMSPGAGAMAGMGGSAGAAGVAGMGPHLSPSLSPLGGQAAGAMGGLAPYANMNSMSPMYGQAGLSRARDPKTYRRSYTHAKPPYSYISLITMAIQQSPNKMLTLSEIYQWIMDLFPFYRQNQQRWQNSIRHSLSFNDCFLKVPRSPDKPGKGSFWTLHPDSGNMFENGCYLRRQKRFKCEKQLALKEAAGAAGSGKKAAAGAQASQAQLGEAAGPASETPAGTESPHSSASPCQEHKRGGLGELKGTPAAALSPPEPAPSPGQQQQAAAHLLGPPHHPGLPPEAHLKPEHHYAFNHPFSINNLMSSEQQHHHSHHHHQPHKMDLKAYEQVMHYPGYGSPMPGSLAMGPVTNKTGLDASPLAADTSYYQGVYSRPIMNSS
Outline: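 HepG2 transiently transfected with a multiplexed cis-promoter reporter library read endogenous FOXA2 activity. After 24 h compound exposure, reporter mRNA was quantified by RT-PCR, HpaI digestion and capillary electrophoresis. Bidirectional fit against DMSO.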

[6] = ATG_FoxO_CIS: Attagene CIS-FACTORIAL HepG2 Assay for human Forkhead box O (FoxO) (AID 2282943); conditions: HepG2 Attagene cis-reporter, FoxO element, mRNA; actives raise or lower the signal
Outline: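 HepG2, transient MRTU transfection (cis element, endogenous TFs). Dose 24 h. TriZol RNA → oligo(dT) RT → PCR → 6-FAM primer extension → HpaI cut → CE. Gain/loss vs DMSO.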

[7] = ATG_GATA_CIS: Attagene CIS-FACTORIAL HepG2 Assay for human GATA Binding Protein (AID 2282944); conditions: HepG2 GATA cis-element reporter, Attagene multiplex mRNA; actives raise or lower the signal
Outline: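 Transfected cis-reporter HepG2 cells were treated with chemicals for 24 hours. Total RNA was then converted to cDNA, amplified with reporter-specific primers and analysed by fluorescent capillary electrophoresis, using DMSO-treated wells as baseline.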

[8] = ATG_GLI_CIS: Attagene CIS-FACTORIAL HepG2 Assay for human Zinc Finger Protein GLI1 (AID 2282945); conditions: HepG2, Attagene cis-factorial reporter mRNA, GLI element; actives raise or lower the signal
Outline: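 Bidirectional curve fits relative to DMSO, using reporter mRNA levels from RT-PCR plus capillary electrophoresis. Cells were HepG2 transiently carrying cis-regulated reporter constructs, harvested 24 h after dosing.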

[9] = target: Bile acid receptor (Homo sapiens) (UniProt Q96RI1); assay: ATG_IR1_CIS: Attagene CIS-FACTORIAL HepG2 Assay for human Nuclear Receptor Subfamily 1 Group H Member 4 (NR1H4), IR1 submotif (AID 2282946); conditions: IR1 reporter transcription, actives raise or lower the signal
Sequence of Bile acid receptor (Homo sapiens) (Q96RI1 whole entry, looked up): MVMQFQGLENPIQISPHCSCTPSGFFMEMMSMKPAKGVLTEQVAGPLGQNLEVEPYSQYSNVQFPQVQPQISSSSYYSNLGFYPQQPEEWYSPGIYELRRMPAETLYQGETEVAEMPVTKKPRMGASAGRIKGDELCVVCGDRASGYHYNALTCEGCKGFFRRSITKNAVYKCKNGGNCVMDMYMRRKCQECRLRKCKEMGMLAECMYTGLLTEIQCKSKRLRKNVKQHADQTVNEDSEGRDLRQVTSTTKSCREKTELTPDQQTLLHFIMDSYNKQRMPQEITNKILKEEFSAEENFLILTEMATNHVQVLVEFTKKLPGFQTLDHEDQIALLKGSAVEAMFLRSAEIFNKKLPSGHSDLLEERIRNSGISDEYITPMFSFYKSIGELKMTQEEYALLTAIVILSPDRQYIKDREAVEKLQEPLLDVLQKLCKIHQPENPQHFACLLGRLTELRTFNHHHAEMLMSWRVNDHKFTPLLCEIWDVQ
Outline: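 HepG2 cells transiently transfected with multiplexed cis-element reporter units read endogenous transcription factor activity. After 24 h compound exposure, reporter mRNA was quantified by RT-PCR, fluorescent labelling, HpaI digestion and capillary electrophoresis; bidirectional fitting versus DMSO baseline.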

[10] = ATG_ISRE_CIS: Attagene CIS-FACTORIAL HepG2 Assay for human Interferon Regulatory Factor 1 (IRF1) binding to an Interferon-Stimulated Response Element (ISRE) (AID 2282948); conditions: HepG2 ISRE cis-reporter (Attagene), mRNA transcription readout; actives raise or lower the signal
Outline: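 Endogenous transcription factor activity read as reporter transcript abundance via RT-PCR and capillary electrophoresis. HepG2 cells transiently transfected, 24 h chemical exposure. Gain or loss fitted against DMSO baseline.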

[11] = ATG_M_32_CIS: Attagene CIS-FACTORIAL HepG2 Assay for M32 Transcription Factor (Internal Marker) (AID 2282949); conditions: HepG2 Attagene cis-factorial M32 reporter, mRNA; actives raise or lower the signal;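 note: background control marker of the multiplexed CIS panel rather than a real target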
Outline: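 HepG2 transfectants (cis-regulated reporter transcription units) dosed 24 h. Reporter mRNA by RT-PCR plus CE, analysed as gain or loss relative to DMSO.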

[12] = ATG_M_06_CIS: Attagene CIS-FACTORIAL HepG2 Assay for M06 Transcription Factor (Internal Marker) (AID 2282950); conditions: HepG2 Attagene CIS-FACTORIAL M06 internal marker reporter; actives raise or lower the signal
Outline: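 Cells (HepG2, transiently carrying cis-driven reporter units) receive chemical for 24 h before RNA isolation. Reporter cDNA is PCR-amplified, FAM-labelled by primer extension, HpaI-digested and sized on a capillary analyser.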

[13] = target: Hypoxia-inducible factor 1-alpha (Homo sapiens) (UniProt Q16665); assay: ATG_HIF1a_CIS: Attagene CIS-FACTORIAL HepG2 Assay for human Hypoxia Inducible Factor 1 (HIF1A) (AID 2282951); conditions: HepG2 Attagene cis-factorial HIF1a reporter transcription; actives raise or lower the signal
Sequence of Hypoxia-inducible factor 1-alpha (Homo sapiens) (Q16665 whole entry, looked up): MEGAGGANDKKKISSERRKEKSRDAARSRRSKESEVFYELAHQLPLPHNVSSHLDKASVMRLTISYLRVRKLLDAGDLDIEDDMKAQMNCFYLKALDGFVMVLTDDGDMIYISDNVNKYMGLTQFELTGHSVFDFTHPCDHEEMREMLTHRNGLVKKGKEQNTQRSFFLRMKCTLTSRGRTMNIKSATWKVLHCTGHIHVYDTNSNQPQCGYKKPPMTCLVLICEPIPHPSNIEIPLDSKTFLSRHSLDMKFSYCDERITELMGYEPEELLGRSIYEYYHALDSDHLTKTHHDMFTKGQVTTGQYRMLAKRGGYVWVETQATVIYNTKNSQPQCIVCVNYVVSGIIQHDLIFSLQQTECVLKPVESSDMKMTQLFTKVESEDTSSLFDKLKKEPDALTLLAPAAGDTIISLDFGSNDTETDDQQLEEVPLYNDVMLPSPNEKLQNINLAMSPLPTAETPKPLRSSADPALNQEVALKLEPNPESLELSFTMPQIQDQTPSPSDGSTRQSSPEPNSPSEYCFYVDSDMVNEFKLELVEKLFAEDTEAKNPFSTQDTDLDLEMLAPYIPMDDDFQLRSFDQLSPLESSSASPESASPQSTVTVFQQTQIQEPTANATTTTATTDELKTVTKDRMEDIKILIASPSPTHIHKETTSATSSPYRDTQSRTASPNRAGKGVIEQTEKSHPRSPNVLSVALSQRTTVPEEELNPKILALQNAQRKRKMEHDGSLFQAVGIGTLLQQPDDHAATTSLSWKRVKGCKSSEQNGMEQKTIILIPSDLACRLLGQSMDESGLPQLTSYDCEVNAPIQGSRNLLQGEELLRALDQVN
Outline: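 HepG2 cells transiently transfected with multiple cis-regulated reporter transcription units measure endogenous transcription factor activity. After 24 h exposure, reporter mRNA is quantified by RT-PCR with 6-FAM labelling, HpaI digestion and capillary electrophoresis. Bidirectional fitting against DMSO.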

[14] = target: Hepatocyte nuclear factor 6 (Homo sapiens) (UniProt Q9UBC0); assay: ATG_HNF6_CIS: Attagene CIS-FACTORIAL HepG2 Assay for human Hepatocyte Nuclear Factor 6 (HNF6) (AID 2282952); conditions: HepG2 Attagene cis-factorial HNF6 reporter transcription; actives raise or lower the signal
Sequence of Hepatocyte nuclear factor 6 (Homo sapiens) (Q9UBC0 whole entry, looked up): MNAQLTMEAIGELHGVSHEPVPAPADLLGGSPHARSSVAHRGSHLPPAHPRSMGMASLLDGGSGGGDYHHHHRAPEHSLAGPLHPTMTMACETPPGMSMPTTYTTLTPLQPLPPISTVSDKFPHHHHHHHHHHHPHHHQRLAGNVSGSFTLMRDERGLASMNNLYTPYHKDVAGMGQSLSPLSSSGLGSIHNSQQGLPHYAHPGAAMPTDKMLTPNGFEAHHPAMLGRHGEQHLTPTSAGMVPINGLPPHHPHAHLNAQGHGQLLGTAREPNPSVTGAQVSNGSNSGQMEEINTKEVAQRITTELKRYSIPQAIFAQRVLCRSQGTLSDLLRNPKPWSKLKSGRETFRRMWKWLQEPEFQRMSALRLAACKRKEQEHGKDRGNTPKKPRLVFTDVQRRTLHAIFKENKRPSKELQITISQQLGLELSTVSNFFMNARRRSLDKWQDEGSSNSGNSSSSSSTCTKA
Outline: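 Endogenous transcription factor activity in human HepG2 liver cells was captured through cis-regulated reporter constructs. After 24 h treatment, reporter mRNA was measured by RT-PCR with capillary electrophoresis, and activity was fitted in both directions relative to DMSO.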

[15] = target: Heat shock factor protein 1 (Homo sapiens) (UniProt Q00613); assay: ATG_HSE_CIS: Attagene CIS-FACTORIAL HepG2 Assay for human Heat Shock Transcription Factor 1 (HSE) (AID 2282953); conditions: HepG2 HSE cis-reporter, Attagene RNA transcription; actives raise or lower the signal
Sequence of Heat shock factor protein 1 (Homo sapiens) (Q00613 whole entry, looked up): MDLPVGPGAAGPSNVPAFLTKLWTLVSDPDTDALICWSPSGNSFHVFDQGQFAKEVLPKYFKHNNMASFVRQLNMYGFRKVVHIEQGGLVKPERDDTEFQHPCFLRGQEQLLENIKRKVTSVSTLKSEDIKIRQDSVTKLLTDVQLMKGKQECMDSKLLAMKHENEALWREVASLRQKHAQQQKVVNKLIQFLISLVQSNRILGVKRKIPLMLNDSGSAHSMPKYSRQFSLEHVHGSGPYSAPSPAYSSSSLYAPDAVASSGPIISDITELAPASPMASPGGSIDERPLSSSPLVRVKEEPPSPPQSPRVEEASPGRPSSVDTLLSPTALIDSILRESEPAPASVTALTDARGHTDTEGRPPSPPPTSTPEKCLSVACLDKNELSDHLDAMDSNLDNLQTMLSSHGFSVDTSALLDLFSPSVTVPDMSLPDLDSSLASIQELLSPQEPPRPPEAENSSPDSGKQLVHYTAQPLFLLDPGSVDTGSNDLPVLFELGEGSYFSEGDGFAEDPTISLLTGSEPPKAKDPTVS
Outline: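 Liver-derived HepG2 cells carry transiently introduced multiple reporter units governed by cis promoters. Reporter RNA measured 24 h post-dose through reverse transcription, PCR amplification, fluorescent labelling and capillary electrophoresis, normalised to DMSO.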

[16] = ATG_MRE_CIS: Attagene CIS-FACTORIAL HepG2 Assay for human Metal Responsive Element (MRE) (AID 2282954); conditions: HepG2 MRE cis-reporter transcription, Attagene multiplex; actives raise or lower the signal
Outline: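 Endogenous MRE-dependent transcription read as reporter mRNA in transiently transfected human HepG2 cells at 24 h. RNA reverse-transcribed, PCR-amplified, labelled and resolved by capillary electrophoresis; gain or loss relative to DMSO.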

[17] = ATG_ERE_CIS: Attagene CIS-FACTORIAL HepG2 Assay for Estrogen Response Element (ERE) (AID 2282940); conditions: HepG2 ERE cis-reporter, Attagene RNA transcript; actives raise or lower the signal
Outline: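 Human liver cells (HepG2) bearing transiently transfected, promoter-regulated reporter units were exposed 24 h. Reporter mRNA induction was detected by capillary electrophoresis of labelled RT-PCR products and fitted bidirectionally to DMSO.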

[18] = ATG_GRE_CIS: Attagene CIS-FACTORIAL HepG2 Assay for human Glucocorticoid Response Elements (GRE) (AID 2282947); conditions: HepG2 GRE cis-reporter, Attagene multiplex mRNA; actives raise or lower the signal
Outline: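 Reporter transcripts read by RT-PCR with capillary electrophoresis fluorescence after a 24 h chemical exposure of HepG2 cells transiently transfected with multiple cis-element reporter units. Gain or loss fitted against DMSO.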

[19] = ATG_PBREM_CIS: Attagene CIS-FACTORIAL HepG2 Assay for human Phenobarbital-responsive Enhancer Module (PBREM) (AID 2282955); conditions: HepG2 PBREM cis-reporter, Attagene multiplexed transcription; actives raise or lower the signal
Outline: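 HepG2 cells transiently transfected with multiple cis-regulated reporter units measure endogenous transcription factor activity; 24 h compound exposure. Reporter mRNA quantified by RT-PCR, fluorescent labelling, HpaI digestion and capillary electrophoresis; bidirectional fit versus DMSO.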

[20] = ATG_M_61_CIS: Attagene CIS-FACTORIAL HepG2 Assay for M61 Transcription Factor (Internal Marker) (AID 2282937); conditions: HepG2 Attagene CIS-FACTORIAL M61 internal marker reporter; actives raise or lower the signal
Outline: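 HepG2 cells transiently transfected with multiplexed cis-promoter reporter units reporting endogenous transcription factor activity, measured 24 h after dosing. Reporter mRNA quantified by RT-PCR and capillary electrophoresis; bidirectional fit against DMSO baseline.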

Measured: outcome

CCCCO
inactive: [1] | [2] | [3] | [4] | [5] | [6] | [7] | [8] | [9] | [10] | [11] | [12] | [13] | [14] | [15] | [16]

O=CCCc1ccccc1
inactive: [1] | [2] | [3] | [4] | [5] | [6] | [7] | [8] | [10] | [11] | [12] | [13] | [14] | [15] | [16]

CC1(C)[C@H](C(=O)OCc2cccc(Oc3ccccc3)c2)[C@@H]1C=C(Cl)Cl
inactive: [1] | [2] | [3] | [17] | [5] | [6] | [7] | [8] | [18] | [10] | [12] | [13] | [14] | [15] | [16] | [19]

CC(CCO)CCCC(C)(C)O (centres undefined)
inactive: [1] | [2] | [3] | [4] | [5] | [6] | [7] | [8] | [9] | [18] | [10] | [11] | [12] | [13] | [14] | [15] | [16]

Cc1ccc(C=O)cc1
inactive: [1] | [2] | [3] | [17] | [4] | [5] | [6] | [7] | [8] | [9] | [10] | [13] | [14] | [15] | [16]

CCCCCCCCCCC(CO)CCCCCCCC (centres undefined)
inactive: [1] | [2] | [3] | [4] | [5] | [6] | [7] | [8] | [18] | [10] | [11] | [12] | [13] | [14] | [15] | [16]

CC(=O)OCCOC(C)=O
inactive: [1] | [2] | [3] | [17] | [4] | [5] | [6] | [7] | [8] | [18] | [10] | [11] | [12] | [13] | [14] | [15] | [16] | [19]

CC1CC(OC(=O)c2ccccc2O)CC(C)(C)C1 (centres undefined)
inactive: [1] | [2] | [3] | [4] | [5] | [6] | [7] | [8] | [18] | [10] | [11] | [12] | [14] | [15] | [16] | [19]

Cc1ccc2n[nH]nc2c1
inactive: [20] | [2] | [3] | [17] | [4] | [5] | [6] | [7] | [8] | [9] | [18] | [10] | [11] | [12] | [13] | [14] | [15] | [16]

CO[Si](CCCn1c(=O)n(CCC[Si](OC)(OC)OC)c(=O)n(CCC[Si](OC)(OC)OC)c1=O)(OC)OC
inactive: [1] | [2] | [3] | [5] | [6] | [7] | [8] | [10] | [11] | [12] | [14] | [15] | [16]

CC(C)C1CCC(O)CC1 (centres undefined)
inactive: [1] | [2] | [3] | [4] | [5] | [6] | [7] | [18] | [10] | [11] | [12] | [13] | [14] | [15] | [16] | [19]

O=C(OCc1ccccc1)C(=O)OCc1ccccc1
inactive: [1] | [2] | [3] | [17] | [4] | [5] | [6] | [7] | [8] | [18] | [10] | [11] | [12] | [13] | [14] | [16] | [19]

CC(C)=CCC[C@](C)(O)[C@@H]1CC=C(C)CC1
inactive: [1] | [2] | [3] | [4] | [5] | [6] | [8] | [18] | [10] | [11] | [12] | [13] | [14] | [16]

COc1cc(C=O)ccc1OC(=O)C(C)C
inactive: [1] | [2] | [3] | [4] | [5] | [6] | [7] | [8] | [10] | [11] | [13] | [14] | [15] | [16]

COc1c(Cl)c(Cl)c(Cl)c(Cl)c1Cl
inactive: [1] | [2] | [4] | [5] | [6] | [7] | [8] | [9] | [18] | [10] | [11] | [12] | [13] | [14] | [15] | [16] | [19]

CCCCCC=CCC(=O)OC
inactive: [1] | [2] | [3] | [4] | [5] | [6] | [7] | [8] | [18] | [10] | [11] | [12] | [13] | [14] | [15] | [16]
